# Measured values from paper PMC11006913.
# Numbering of substitutions follows the chain as printed.
# Columns and labels:
# Assay in all cases: PBM; 200 nM protein, PBS
# Details in all cases: dsDNA, one strand shown
# [1] = target: HOXB4 (Homo sapiens, UniProt P17483 148-234)
# [2] = target: T1, VENTX (Homo sapiens, UniProt O95231 78-163, R121Q)
# T1 sequence: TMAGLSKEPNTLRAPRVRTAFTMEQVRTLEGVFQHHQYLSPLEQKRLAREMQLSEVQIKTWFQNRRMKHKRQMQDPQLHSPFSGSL
# [3] = target: HOXB9 (Homo sapiens, UniProt P17482 171-250, T197M)
# Chain of HOXB9 (Homo sapiens, UniProt P17482 171-250, T197M) (P17482 171-250 T197M): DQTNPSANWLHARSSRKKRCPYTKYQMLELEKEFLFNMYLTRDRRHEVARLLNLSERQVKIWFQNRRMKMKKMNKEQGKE
# [4] = target: HOXA4 (Homo sapiens, UniProt Q00056 201-287, W262R)
# Chain of HOXA4 (Homo sapiens, UniProt Q00056 201-287, W262R) (Q00056 201-287 W262R): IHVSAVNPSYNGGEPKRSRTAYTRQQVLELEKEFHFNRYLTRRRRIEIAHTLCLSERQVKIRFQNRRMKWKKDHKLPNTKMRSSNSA
# [5] = target: HOXC9 (Homo sapiens, UniProt P31274 178-260, K195R)
# Chain of HOXC9 (Homo sapiens, UniProt P31274 178-260, K195R) (P31274 178-260 K195R): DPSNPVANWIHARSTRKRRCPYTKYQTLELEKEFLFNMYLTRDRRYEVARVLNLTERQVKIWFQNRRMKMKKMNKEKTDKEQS
# [6] = target: T2, VENTX (Homo sapiens, UniProt O95231 78-163)
# T2 sequence: T1 sequence with Q44R
# [7] = target: HOXA7 (Homo sapiens, UniProt P31268 116-202)
# Chain of HOXA7 (Homo sapiens, UniProt P31268 116-202) (P31268 116-202): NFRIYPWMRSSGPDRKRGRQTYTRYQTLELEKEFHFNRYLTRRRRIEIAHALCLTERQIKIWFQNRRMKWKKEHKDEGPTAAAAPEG
# [8] = target: HOXC10 (Homo sapiens, UniProt Q9NYD6 254-340)
# Chain of HOXC10 (Homo sapiens, UniProt Q9NYD6 254-340) (Q9NYD6 254-340): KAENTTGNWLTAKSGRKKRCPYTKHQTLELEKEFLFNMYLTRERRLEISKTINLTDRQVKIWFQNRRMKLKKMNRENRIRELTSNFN
# [9] = target: T3, VENTX (Homo sapiens, UniProt O95231 78-163, Y115F)
# T3 sequence: T1 sequence with Y38F, Q44R
# [10] = target: HOXB6 (Homo sapiens, UniProt P17509 132-218, K202E)
# Chain of HOXB6 (Homo sapiens, UniProt P17509 132-218, K202E) (P17509 132-218 K202E): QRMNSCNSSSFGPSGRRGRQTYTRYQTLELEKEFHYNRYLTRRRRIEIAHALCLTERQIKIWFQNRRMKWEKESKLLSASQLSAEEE
# [11] = target: HOXA2 (Homo sapiens, UniProt O43364 129-215, R185T)
# Chain of HOXA2 (Homo sapiens, UniProt O43364 129-215, R185T) (O43364 129-215 R185T): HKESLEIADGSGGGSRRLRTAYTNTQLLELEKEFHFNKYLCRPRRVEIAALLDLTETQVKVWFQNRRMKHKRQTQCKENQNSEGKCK
# [12] = target: HOXA4 (Homo sapiens, UniProt Q00056 201-287, R217L)
# Chain of HOXA4 (Homo sapiens, UniProt Q00056 201-287, R217L) (Q00056 201-287 R217L): as the sequence (Q00056 201-287 W262R) above, with R17L, R62W counted along it
# [13] = target: HOXB9 (Homo sapiens, UniProt P17482 171-250)
# Chain of HOXB9 (Homo sapiens, UniProt P17482 171-250) (P17482 171-250): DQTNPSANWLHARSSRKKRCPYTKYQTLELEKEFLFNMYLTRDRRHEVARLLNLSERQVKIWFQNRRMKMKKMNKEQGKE
# [14] = target: HOXB4 (Homo sapiens, UniProt P17483 148-234, V174I)
# Chain of HOXB4 (Homo sapiens, UniProt P17483 148-234, V174I) (P17483 148-234 V174I): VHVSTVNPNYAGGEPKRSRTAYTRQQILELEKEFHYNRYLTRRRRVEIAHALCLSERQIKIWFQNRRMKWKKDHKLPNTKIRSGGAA
# [15] = target: HOXC9 (Homo sapiens, UniProt P31274 178-260)
# Chain of HOXC9 (Homo sapiens, UniProt P31274 178-260) (P31274 178-260): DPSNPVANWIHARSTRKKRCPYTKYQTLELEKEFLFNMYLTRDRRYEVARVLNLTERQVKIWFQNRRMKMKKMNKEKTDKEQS
# [16] = target: HOXC9 (Homo sapiens, UniProt P31274 178-260, R193K)
# Chain of HOXC9 (Homo sapiens, UniProt P31274 178-260, R193K) (P31274 178-260 R193K): as the sequence (P31274 178-260) above, with R16K counted along it
# [17] = target: HOXA2 (Homo sapiens, UniProt O43364 129-215, R185K)
# Chain of HOXA2 (Homo sapiens, UniProt O43364 129-215, R185K) (O43364 129-215 R185K): as the sequence (O43364 129-215 R185T) above, with T57K counted along it
# [18] = target: HOXA4 (Homo sapiens, UniProt Q00056 201-287)
# Chain of HOXA4 (Homo sapiens, UniProt Q00056 201-287) (Q00056 201-287): as the sequence (Q00056 201-287 W262R) above, with R62W counted along it
# [19] = target: HOXC10 (Homo sapiens, UniProt Q9NYD6 254-340, K271E)
# Chain of HOXC10 (Homo sapiens, UniProt Q9NYD6 254-340, K271E) (Q9NYD6 254-340 K271E): as the sequence (Q9NYD6 254-340) above, with K18E counted along it
# [20] = target: VAX1 (Homo sapiens, UniProt Q5SQQ9 86-172)
# Chain of VAX1 (Homo sapiens, UniProt Q5SQQ9 86-172) (Q5SQQ9 86-172): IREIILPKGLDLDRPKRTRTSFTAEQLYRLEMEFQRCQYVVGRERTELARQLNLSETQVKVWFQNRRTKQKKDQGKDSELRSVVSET
# [21] = target: HOXD13 (Homo sapiens, UniProt P35453 263-343, T313A)
# Chain of HOXD13 (P35453 263-343 T313A): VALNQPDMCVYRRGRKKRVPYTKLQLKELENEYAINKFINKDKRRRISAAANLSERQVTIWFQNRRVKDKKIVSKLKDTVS
# [22] = target: HOXB9 (Homo sapiens, UniProt P17482 171-250, R186Q)
# Chain of HOXB9 (Homo sapiens, UniProt P17482 171-250, R186Q) (P17482 171-250 R186Q): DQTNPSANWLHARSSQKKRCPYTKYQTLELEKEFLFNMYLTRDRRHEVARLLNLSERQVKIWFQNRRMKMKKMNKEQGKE
# [23] = target: HOXC9 (Homo sapiens, UniProt P31274 178-260, R222W)
# Chain of HOXC9 (Homo sapiens, UniProt P31274 178-260, R222W) (P31274 178-260 R222W): as the sequence (P31274 178-260) above, with R45W counted along it
# [24] = target: VAX1 (Homo sapiens, UniProt Q5SQQ9 86-172, T142I)
# Chain of VAX1 (Homo sapiens, UniProt Q5SQQ9 86-172, T142I) (Q5SQQ9 86-172 T142I): as the sequence (Q5SQQ9 86-172) above, with T57I counted along it
# [25] = target: HOXA2 (Homo sapiens, UniProt O43364 129-215, Y150S)
# Chain of HOXA2 (Homo sapiens, UniProt O43364 129-215, Y150S) (O43364 129-215 Y150S): as the sequence (O43364 129-215 R185T) above, with Y22S, T57R counted along it
# [26] = target: HOXA7 (Homo sapiens, UniProt P31268 116-202, W177C)
# Chain of HOXA7 (Homo sapiens, UniProt P31268 116-202, W177C) (P31268 116-202 W177C): as the sequence (P31268 116-202) above, with W62C counted along it
# [27] = target: HOXA4 (Homo sapiens, UniProt Q00056 201-287, W262F)
# Chain of HOXA4 (Homo sapiens, UniProt Q00056 201-287, W262F) (Q00056 201-287 W262F): as the sequence (Q00056 201-287 W262R) above, with R62F counted along it
# [28] = target: HOXA2 (Homo sapiens, UniProt O43364 129-215)
# Chain of HOXA2 (Homo sapiens, UniProt O43364 129-215) (O43364 129-215): as the sequence (O43364 129-215 R185T) above, with T57R counted along it
# [29] = target: VAX1 (Homo sapiens, UniProt Q5SQQ9 86-172, K157R)
# Chain of VAX1 (Homo sapiens, UniProt Q5SQQ9 86-172, K157R) (Q5SQQ9 86-172 K157R): as the sequence (Q5SQQ9 86-172) above, with K72R counted along it
# [30] = target: HOXB6 (Homo sapiens, UniProt P17509 132-218)
# Chain of HOXB6 (Homo sapiens, UniProt P17509 132-218) (P17509 132-218): as the sequence (P17509 132-218 K202E) above, with E71K counted along it
# [31] = target: T4, NKX2-6 (Homo sapiens, UniProt A6NCS4 118-204)
# T4 sequence: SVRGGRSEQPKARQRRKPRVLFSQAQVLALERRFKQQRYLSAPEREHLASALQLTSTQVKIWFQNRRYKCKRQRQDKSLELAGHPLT
# Chain of HOXB4 (Homo sapiens, UniProt P17483 148-234) (P17483 148-234): as the sequence (P17483 148-234 V174I) above, with I27V counted along it
sequence,measurement,setting,value
GTCATTAA,binding signal,[1],"13.3 upbm affinity estimate (log intensity, higher = more binding, comparable within an allelic series)"
same,binding signal,[2],"12.1 upbm affinity estimate (log intensity, higher = more binding, comparable within an allelic series)"
same,binding signal,[3],"10.4 upbm affinity estimate (log intensity, higher = more binding, comparable within an allelic series)"
same,binding signal,[4],"10.9 upbm affinity estimate (log intensity, higher = more binding, comparable within an allelic series)"
same,binding signal,[5],"13.1 upbm affinity estimate (log intensity, higher = more binding, comparable within an allelic series)"
same,binding signal,[6],"12.6 upbm affinity estimate (log intensity, higher = more binding, comparable within an allelic series)"
same,binding signal,[7],"12.2 upbm affinity estimate (log intensity, higher = more binding, comparable within an allelic series)"
same,binding signal,[8],"12.6 upbm affinity estimate (log intensity, higher = more binding, comparable within an allelic series)"
same,binding signal,[9],"12.1 upbm affinity estimate (log intensity, higher = more binding, comparable within an allelic series)"
same,binding signal,[10],"10.3 upbm affinity estimate (log intensity, higher = more binding, comparable within an allelic series)"
same,binding signal,[11],"13.2 upbm affinity estimate (log intensity, higher = more binding, comparable within an allelic series)"
same,binding signal,[12],"12.9 upbm affinity estimate (log intensity, higher = more binding, comparable within an allelic series)"
same,binding signal,[13],"12.5 upbm affinity estimate (log intensity, higher = more binding, comparable within an allelic series)"
same,binding signal,[14],"13.9 upbm affinity estimate (log intensity, higher = more binding, comparable within an allelic series)"
same,binding signal,[15],"13.2 upbm affinity estimate (log intensity, higher = more binding, comparable within an allelic series)"
same,binding signal,[16],"13.1 upbm affinity estimate (log intensity, higher = more binding, comparable within an allelic series)"
same,binding signal,[17],"13.8 upbm affinity estimate (log intensity, higher = more binding, comparable within an allelic series)"
same,binding signal,[18],"14.1 upbm affinity estimate (log intensity, higher = more binding, comparable within an allelic series)"
same,binding signal,[19],"12.8 upbm affinity estimate (log intensity, higher = more binding, comparable within an allelic series)"
same,binding signal,[20],"13.4 upbm affinity estimate (log intensity, higher = more binding, comparable within an allelic series)"
same,binding signal,[21],"11.6 upbm affinity estimate (log intensity, higher = more binding, comparable within an allelic series)"
same,binding signal,[22],"12.2 upbm affinity estimate (log intensity, higher = more binding, comparable within an allelic series)"
same,binding signal,[23],"11 upbm affinity estimate (log intensity, higher = more binding, comparable within an allelic series)"
same,binding signal,[24],"13.4 upbm affinity estimate (log intensity, higher = more binding, comparable within an allelic series)"
same,binding signal,[25],"11 upbm affinity estimate (log intensity, higher = more binding, comparable within an allelic series)"
same,binding signal,[26],"8.94 upbm affinity estimate (log intensity, higher = more binding, comparable within an allelic series)"
same,binding signal,[27],"12.6 upbm affinity estimate (log intensity, higher = more binding, comparable within an allelic series)"
same,binding signal,[28],"12.9 upbm affinity estimate (log intensity, higher = more binding, comparable within an allelic series)"
same,binding signal,[29],"13.3 upbm affinity estimate (log intensity, higher = more binding, comparable within an allelic series)"
same,binding signal,[30],"12.4 upbm affinity estimate (log intensity, higher = more binding, comparable within an allelic series)"
CTAATGAC,binding signal,[1],"13.2 upbm affinity estimate (log intensity, higher = more binding, comparable within an allelic series)"
same,binding signal,[2],"11.9 upbm affinity estimate (log intensity, higher = more binding, comparable within an allelic series)"
same,binding signal,[4],"10.6 upbm affinity estimate (log intensity, higher = more binding, comparable within an allelic series)"
same,binding signal,[6],"12.5 upbm affinity estimate (log intensity, higher = more binding, comparable within an allelic series)"
same,binding signal,[9],"11.9 upbm affinity estimate (log intensity, higher = more binding, comparable within an allelic series)"
same,binding signal,[11],"13.1 upbm affinity estimate (log intensity, higher = more binding, comparable within an allelic series)"
same,binding signal,[12],"12.1 upbm affinity estimate (log intensity, higher = more binding, comparable within an allelic series)"
same,binding signal,[14],"13.9 upbm affinity estimate (log intensity, higher = more binding, comparable within an allelic series)"
same,binding signal,[31],"11.7 upbm affinity estimate (log intensity, higher = more binding, comparable within an allelic series)"
same,binding signal,[17],"13.7 upbm affinity estimate (log intensity, higher = more binding, comparable within an allelic series)"
same,binding signal,[18],"13.9 upbm affinity estimate (log intensity, higher = more binding, comparable within an allelic series)"
same,binding signal,[20],"13.3 upbm affinity estimate (log intensity, higher = more binding, comparable within an allelic series)"
same,binding signal,[24],"13.2 upbm affinity estimate (log intensity, higher = more binding, comparable within an allelic series)"
same,binding signal,[25],"10.9 upbm affinity estimate (log intensity, higher = more binding, comparable within an allelic series)"
same,binding signal,[27],"12 upbm affinity estimate (log intensity, higher = more binding, comparable within an allelic series)"
same,binding signal,[28],"12.9 upbm affinity estimate (log intensity, higher = more binding, comparable within an allelic series)"
same,binding signal,[29],"13.2 upbm affinity estimate (log intensity, higher = more binding, comparable within an allelic series)"
GCTAATGA,binding signal,[1],"13.3 upbm affinity estimate (log intensity, higher = more binding, comparable within an allelic series)"
same,binding signal,[2],"11.9 upbm affinity estimate (log intensity, higher = more binding, comparable within an allelic series)"
same,binding signal,[4],"10.5 upbm affinity estimate (log intensity, higher = more binding, comparable within an allelic series)"
same,binding signal,[6],"12.5 upbm affinity estimate (log intensity, higher = more binding, comparable within an allelic series)"
same,binding signal,[9],"11.9 upbm affinity estimate (log intensity, higher = more binding, comparable within an allelic series)"
same,binding signal,[11],"13.1 upbm affinity estimate (log intensity, higher = more binding, comparable within an allelic series)"
same,binding signal,[12],"12.1 upbm affinity estimate (log intensity, higher = more binding, comparable within an allelic series)"
same,binding signal,[14],"14 upbm affinity estimate (log intensity, higher = more binding, comparable within an allelic series)"
same,binding signal,[17],"13.6 upbm affinity estimate (log intensity, higher = more binding, comparable within an allelic series)"
same,binding signal,[18],"13.9 upbm affinity estimate (log intensity, higher = more binding, comparable within an allelic series)"
same,binding signal,[20],"13.5 upbm affinity estimate (log intensity, higher = more binding, comparable within an allelic series)"
same,binding signal,[24],"13.3 upbm affinity estimate (log intensity, higher = more binding, comparable within an allelic series)"
same,binding signal,[25],"10.8 upbm affinity estimate (log intensity, higher = more binding, comparable within an allelic series)"
same,binding signal,[27],"11.9 upbm affinity estimate (log intensity, higher = more binding, comparable within an allelic series)"
same,binding signal,[28],"12.8 upbm affinity estimate (log intensity, higher = more binding, comparable within an allelic series)"
same,binding signal,[29],"13.4 upbm affinity estimate (log intensity, higher = more binding, comparable within an allelic series)"
CGTGCCTC,binding signal,[1],"7.37 upbm affinity estimate (log intensity, higher = more binding, comparable within an allelic series)"
same,binding signal,[3],"8.3 upbm affinity estimate (log intensity, higher = more binding, comparable within an allelic series)"
same,binding signal,[8],"10 upbm affinity estimate (log intensity, higher = more binding, comparable within an allelic series)"
same,binding signal,[10],"8.93 upbm affinity estimate (log intensity, higher = more binding, comparable within an allelic series)"
same,binding signal,[13],"8.2 upbm affinity estimate (log intensity, higher = more binding, comparable within an allelic series)"
same,binding signal,[14],"7.39 upbm affinity estimate (log intensity, higher = more binding, comparable within an allelic series)"
same,binding signal,[19],"9.99 upbm affinity estimate (log intensity, higher = more binding, comparable within an allelic series)"
same,binding signal,[22],"8.24 upbm affinity estimate (log intensity, higher = more binding, comparable within an allelic series)"
same,binding signal,[30],"8.84 upbm affinity estimate (log intensity, higher = more binding, comparable within an allelic series)"
